Laboratory results published in PubChem BioAssay (NCI).
About 83,000 compounds went through this panel and 20% of them were active in at least one assay; those are over-represented in the sample as a whole.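 Growth was measured after 48 h exposure to one concentration of compound in 96-well plates. Values under 10 count as active.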 Active and inactive are the calls of the source.

Tests used:
Assay in all cases: NCI-60 one-dose screen, 48 h (100 = growth as untreated, 0 = no growth, -100 = all killed)
Settings in all cases: 10 µM unless noted
HCT-15 colon = system: HCT-15 colon
HT29 colon = system: HT29 colon
SNB-19 CNS = system: SNB-19 CNS
U251 CNS = system: U251 CNS
PC-3 prostate = system: PC-3 prostate
SK-MEL-5 melanoma = system: SK-MEL-5 melanoma
UACC-62 melanoma = system: UACC-62 melanoma
LOX IMVI melanoma = system: LOX IMVI melanoma
SK-MEL-2 melanoma = system: SK-MEL-2 melanoma
EKVX NSCLC = system: EKVX NSCLC
SN12C renal = system: SN12C renal
UO-31 renal = system: UO-31 renal
ACHN renal = system: ACHN renal
CAKI-1 renal = system: CAKI-1 renal
A498 renal = system: A498 renal
CCRF-CEM leukemia = system: CCRF-CEM leukemia
MOLT-4 leukemia = system: MOLT-4 leukemia
SK-MEL-28 melanoma = system: SK-MEL-28 melanoma
TK-10 renal = system: TK-10 renal

Measured: growth

COc1cc2c(=O)n(C3CCCCCC3)c3c4cc[nH]c4ncc3c2cc1OC
inactive: HCT-15 colon 62.9% | HT29 colon 79.9% | SNB-19 CNS 85.1% | U251 CNS 67% | PC-3 prostate 78.1% | SK-MEL-5 melanoma 87.2% | UACC-62 melanoma 99.9% | LOX IMVI melanoma 60.8% | SK-MEL-2 melanoma 90.3% | EKVX NSCLC 91.8% | SN12C renal 55.6% | UO-31 renal 81.2% | ACHN renal 70.5% | CAKI-1 renal 73.7% | A498 renal 24.6% | CCRF-CEM leukemia 51.1% | MOLT-4 leukemia 40.9%

CC(C)c1ccc2occ(C=C3C(=O)NC(=O)NC3=O)c(=O)c2c1
inactive: HCT-15 colon 85.8% | HT29 colon 94.7% | SNB-19 CNS 81% | U251 CNS 74.3% | PC-3 prostate 92% | SK-MEL-5 melanoma 97.3% | UACC-62 melanoma 82.1% | SK-MEL-28 melanoma 99.8% | SK-MEL-2 melanoma 93.5% | EKVX NSCLC 117% | SN12C renal 91.5% | UO-31 renal 86.6% | TK-10 renal 84.6% | ACHN renal 104% | CAKI-1 renal 103% | CCRF-CEM leukemia 77.8% | MOLT-4 leukemia 66.8%

N=C(N)c1ccc(-c2ccc(-c3cncc4ccccc34)s2)cc1F
active: HCT-15 colon -80.6% | HT29 colon -91.7% | SNB-19 CNS -76.1% | U251 CNS -92.3% | PC-3 prostate -93.6% | SK-MEL-5 melanoma -99.1% | UACC-62 melanoma -91.3% | SK-MEL-2 melanoma -40.4% | EKVX NSCLC -77% | SN12C renal -93.1% | UO-31 renal -87.3% | TK-10 renal -91.2% | ACHN renal -97.5% | CAKI-1 renal -87.5%
inactive: SK-MEL-28 melanoma 85.7% | A498 renal 73.8%

O=C(O)/C=C/C(=O)c1ccc(Cl)cc1
inactive: HCT-15 colon 103% | HT29 colon 91.3% | SNB-19 CNS 111% | U251 CNS 100% | PC-3 prostate 106% | SK-MEL-5 melanoma 107% | UACC-62 melanoma 109% | SK-MEL-28 melanoma 115% | SK-MEL-2 melanoma 109% | EKVX NSCLC 114% | SN12C renal 112% | UO-31 renal 90.1% | TK-10 renal 105% | ACHN renal 106% | CAKI-1 renal 107% | A498 renal 107%

ClC(Cl)c1nc(-c2ccccc2)nc2cc(-c3ccccc3)nn12
inactive: SNB-19 CNS 55.7% | U251 CNS 14.6% | PC-3 prostate 35.4% | SK-MEL-5 melanoma 90.4% | UACC-62 melanoma 62.8% | SK-MEL-28 melanoma 107% | SK-MEL-2 melanoma 103% | EKVX NSCLC 58.6% | SN12C renal 72.1% | UO-31 renal 58.7% | TK-10 renal 21.6% | ACHN renal 46.2% | CAKI-1 renal 50.6% | A498 renal 80.7% | MOLT-4 leukemia 101%
active: HCT-15 colon 7.78% | HT29 colon 2.11%

N=C(N)c1ccc(-c2ccc(-c3ccc4ccccc4c3)s2)cc1
inactive: SNB-19 CNS 97.1% | U251 CNS 27% | PC-3 prostate 91.6% | SK-MEL-5 melanoma 93.9% | UACC-62 melanoma 96.9% | SK-MEL-28 melanoma 100% | SK-MEL-2 melanoma 104% | EKVX NSCLC 105% | SN12C renal 95.8% | UO-31 renal 84.6% | TK-10 renal 27% | ACHN renal 97.1% | CAKI-1 renal 92.3% | A498 renal 91.3% | CCRF-CEM leukemia 64.1% | MOLT-4 leukemia 76.3%
active: HCT-15 colon 3.41% | HT29 colon -42%

CCN1CCN(CC(=O)N2c3cccc4cccc(c34)N(C(=O)CN3CCN(CC)CC3)C2c2cn(-c3ccccc3)nc2-c2cccc([N+](=O)[O-])c2)CC1
inactive: PC-3 prostate 21.6% | EKVX NSCLC 36.5% | A498 renal 74.7%
active: HCT-15 colon -45.5% | HT29 colon -41.5% | SNB-19 CNS 8% | U251 CNS -82.1% | SK-MEL-5 melanoma -92.5% | UACC-62 melanoma -82.4% | SK-MEL-28 melanoma -87.6% | SK-MEL-2 melanoma -9.31% | SN12C renal -53% | UO-31 renal -26.1% | TK-10 renal -41.4% | ACHN renal -43.6% | CAKI-1 renal -5.5% | CCRF-CEM leukemia -33.6% | MOLT-4 leukemia -33.7%

COc1cc(Nc2nc(N[C@H]3CCCC[C@@H]3N)nc3cc[nH]c(=O)c23)cc(OC)c1
active: HT29 colon 7.69% | LOX IMVI melanoma -66.8% | MOLT-4 leukemia 3.76%
inactive: HCT-15 colon 60.9% | SNB-19 CNS 37.4% | U251 CNS 44.3% | PC-3 prostate 44.6% | SK-MEL-5 melanoma 57.7% | UACC-62 melanoma 41.2% | SK-MEL-2 melanoma 41.7% | SN12C renal 33.2% | UO-31 renal 47.7% | TK-10 renal 66.5% | ACHN renal 44.7% | A498 renal 12.4%

CN(C)c1oc(C2OC2c2ccccc2)nc1C#N (configuration not stated)
inactive: HCT-15 colon 106% | HT29 colon 92.9% | SNB-19 CNS 83.2% | U251 CNS 94% | PC-3 prostate 101% | UACC-62 melanoma 76.1% | LOX IMVI melanoma 99.3% | SK-MEL-28 melanoma 87.8% | SK-MEL-2 melanoma 99.4% | EKVX NSCLC 102% | SN12C renal 95.1% | UO-31 renal 77.8% | TK-10 renal 129% | ACHN renal 94.7% | CAKI-1 renal 93.7% | A498 renal 123% | CCRF-CEM leukemia 86.1% | MOLT-4 leukemia 97.7%
